# Screens as filed in PubChem BioAssay.
# Luciferase inh: Photinus pyralis luciferase inhibition | P08659 | purified P. pyralis luciferase, luminescence, biochemical | Potency, µM (doses to about 115 µM), hits mostly inhibitors | 76,000 tested, 2.5% active; further: on the % scale 0 is the no-effect control and ±100 the full control effect; nearly all actives have a fitted effect of over 65% in size
#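 Luminescence read by CCD imaging after purified firefly luciferase (10nM final) was added to substrate buffer holding 10uM D-luciferin and 10uM ATP, pH 7.5, pre-dosed with compound.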
# HEK cytotox: cytotoxic compounds in HEK 293 cells. HEK 293 viability, ATP luminescence (CellTiter-Glo), 48-72 h. 94,000 tested, 6.6% active. AID 1345083. Potency, µM (titrated, usually from 115 µM), for the others: at the top dose activity change, negative = cytotoxicity, actives largely listed as inhibitors; further: on the % scale 0 is the no-effect control and ±100 the full control effect; nearly all actives have a fitted effect of over 60% in size
#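 Cytotoxicity was scored by loss of ATP-coupled luminescence (CellTiter-Glo) in HEK 293 cells. Compound treatment ran 48 or 72 hr at 37 degree Celsius, 5% CO2, 95% humidity.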
# hNpr1 antagonist: antagonists of human natriuretic peptide receptor Npr1; P16066; HEK293 hNpr1 GloSensor cGMP, ANP-stimulated luminescence; Potency, µM (doses to about 46.3 µM), without a hit: at the top dose activity change, negative = inhibition, actives largely listed as inhibitors; 76,000 tested, 1.6% active; calls by dose curve; further: on the % scale 0 is the no-effect control and ±100 the full control effect; nearly all actives have a fitted effect of over 60% in size
# Target sequence (P16066 whole entry, looked up): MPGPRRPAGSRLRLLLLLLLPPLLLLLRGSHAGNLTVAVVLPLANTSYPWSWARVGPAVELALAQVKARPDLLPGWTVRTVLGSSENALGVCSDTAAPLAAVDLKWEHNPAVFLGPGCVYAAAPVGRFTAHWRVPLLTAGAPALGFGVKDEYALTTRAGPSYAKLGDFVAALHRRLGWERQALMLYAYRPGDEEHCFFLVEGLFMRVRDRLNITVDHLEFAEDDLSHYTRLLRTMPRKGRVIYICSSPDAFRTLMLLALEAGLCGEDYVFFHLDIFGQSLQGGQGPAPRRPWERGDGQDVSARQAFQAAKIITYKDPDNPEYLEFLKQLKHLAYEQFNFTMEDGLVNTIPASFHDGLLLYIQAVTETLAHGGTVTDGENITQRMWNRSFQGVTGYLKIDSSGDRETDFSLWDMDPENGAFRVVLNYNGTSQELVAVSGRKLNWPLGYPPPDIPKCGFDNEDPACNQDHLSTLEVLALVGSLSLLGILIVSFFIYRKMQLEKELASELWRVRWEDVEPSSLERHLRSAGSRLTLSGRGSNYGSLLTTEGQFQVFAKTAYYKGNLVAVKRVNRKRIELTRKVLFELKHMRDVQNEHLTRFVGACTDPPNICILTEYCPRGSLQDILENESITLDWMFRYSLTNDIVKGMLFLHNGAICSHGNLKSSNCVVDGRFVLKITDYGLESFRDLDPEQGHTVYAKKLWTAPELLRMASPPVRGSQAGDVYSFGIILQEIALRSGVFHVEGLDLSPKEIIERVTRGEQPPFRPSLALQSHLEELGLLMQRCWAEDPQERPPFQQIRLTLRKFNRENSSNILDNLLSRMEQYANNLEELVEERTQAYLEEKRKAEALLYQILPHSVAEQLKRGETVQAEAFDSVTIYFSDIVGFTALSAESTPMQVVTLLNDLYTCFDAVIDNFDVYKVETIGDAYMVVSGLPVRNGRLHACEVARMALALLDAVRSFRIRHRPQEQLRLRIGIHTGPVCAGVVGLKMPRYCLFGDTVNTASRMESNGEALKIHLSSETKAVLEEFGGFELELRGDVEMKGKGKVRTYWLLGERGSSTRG
#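 HEK293 cells stably expressing human Npr1 and cGMP GloSensor pGS-40F, loaded 2 h with 2% GloSensor reagent, given compound 30 min at room temperature. Luminescence read before and 20 min after 0.1 nM hNppA.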
# NIH3T3 tox: kills NIH 3T3 cells; 94,000 tested, 4.3% active; AID 1345082; NIH 3T3 viability, CellTiter-Glo ATP luminescence, 48-72 h; Potency, µM (doses to about 96.7 µM), for the others: at the top dose activity change, negative = cytotoxicity, usual class: inhibitors; further: on the % scale 0 is the no-effect control and ±100 the full control effect; nearly all actives have a fitted effect of over 55% in size
#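 Cells were seeded at 400 per well, treated with pin-transferred compound, and kept 48 or 72 hr at 37 °C before CellTiter-Glo addition and luminescence imaging of cellular ATP.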
# NPR1 antag cnf: hNpr1 antagonism, confirmation assay | shares compounds with hNpr1 antagonist | HEK293 hNpr1 cGMP GloSensor luminescence, ANP-stimulated | Potency, µM (top dose mostly 57.6 µM), inactives show at the top dose activity change, negative = inhibition, usual class: inhibitors | 1,400 tested, 76% active | AID 1347044; calls by dose curve; further: nearly all actives have a fitted effect of over 70% in size
# NPR2 antag: antagonizes human Npr2, subtype selectivity check; Potency, µM (top dose mostly 57.6 µM), for inactives: top-dose activity change, negative = inhibition, most hits filed as inhibitors; AID 1347046; shares compounds with hNpr1 antagonist; HEK293 hNpr2 GloSensor cGMP luminescence, CNP-stimulated; 1,400 tested, 67% active; calls by dose curve; further: nearly all actives have a fitted effect of over 70% in size
# FLuc counter: FLuc enzyme inhibition, Npr1 counter-screen | Potency, µM (highest dose often 57.6 µM), for inactives: at the highest dose activity change, negative = inhibition, hits mostly inhibitors | 1,400 tested, 0.7% active | purified FLuc enzyme, luminescence, Km substrate | shares compounds with hNpr1 antagonist; further: 0% is about no effect
# GloSensor cGMP: reduces cGMP signal in GloSensor control cells | shares compounds with hNpr1 antagonist | HEK293 GloSensor cGMP, SNP-stimulated, luminescence | Potency, µM (doses to about 57.6 µM), for the others: top-dose activity change, negative = inhibition, actives largely listed as inhibitors | 1,400 tested, 69% active; calls by dose curve; further: on the % scale 0 is the no-effect control and ±100 the full control effect; nearly all actives have a fitted effect of over 70% in size
# * hit, by the source's call; i = inactive; ? = inconclusive; · = not tested or not shown; [ ] = remark or other dose. Hits are enriched below; roughly 11% of the tested compounds scored in any of these assays. Unless noted, the call rests on the fitted dose curve; in most records, active means well fitted curve in the direction sought with a large enough effect; inconclusive means small, poorly fitted or top-dose-only effect, or another doubt; inactive means no such curve, though single readings can be large; an effect the other way counts as inactive or inconclusive. Potency means the concentration at half of the fitted maximal effect.
SMILES,Luciferase inh,HEK cytotox,hNpr1 antagonist,NIH3T3 tox,NPR1 antag cnf,NPR2 antag,FLuc counter,GloSensor cGMP
c1ccc(-c2noc(-c3cncnc3N3CCN(C4CCCCC4)CC3)n2)cc1,i,?,-2.4%,-24.6%,·,·,·,·
CC1=NS(=O)(=O)N(Cc2ccccc2)C=C1C(=O)OCc1noc(-c2ccc(C)c(C)c2)n1,i,?,11.2µM*,?,17.2µM*,?,-1.9%,15.3µM*
Cc1ccc(C2Cn3nnc(C(=O)N4CCN(C(=O)Cc5cccc(F)c5)CC4)c3CO2)cc1 (stereo not drawn),i,?,11.2µM*,2.9%,21.7µM*,21.7µM*,1.2%,21.7µM*
O=C(Nc1ccc(F)c(Cl)c1)c1cc2n(n1)CC(c1ccc3c(c1)OCO3)OC2 (stereo not drawn),i,44.7µM*,?,?,27.3µM*,?,-8.6%,?
CCCCC(=O)N(C)CC1CCOCC1,i,12.6%,-0.4%,i,·,·,·,·
CC(C)CC(=O)N1C[C@@H](Oc2ccccc2)C[C@H]1C(=O)N1CCCC1,i,i,3.8%,-4.2%,·,·,·,·
Cc1nn(C)c(C)c1CCCN(C)C(=O)c1ccc2c(c1)C(O)CCCCCN2C (stereo not drawn),i,35.5µM*,11.2µM*,?,12.2µM*,13.7µM*,0.8%,9.68µM*
COC1C(=O)N(c2cccc(F)c2)C12CCN(C(=O)c1cn(C)cn1)CC2 (stereo not drawn),i,-24.9%,0.3%,2.5%,·,·,·,·
CC(C)NC(=O)N[C@H]1C[C@@H](Cc2cc(CN3CCN(c4ccccc4)CC3)on2)C1(C)C,i,?,11.2µM*,?,19.3µM*,19.3µM*,-0.3%,17.2µM*
Cc1ccc(NC(=O)N2CCC(CCNC(=O)C3CCCC3)CC2)cc1F,·,-3.1%,·,-23.3%,·,·,·,·
CC(C)(C)NC(=O)C1CCCN(C2CCN(C3Cc4ccccc4C3)CC2)C1 (stereo not drawn),i,-16.8%,0.0%,-19.7%,·,·,·,·
O=C(Cc1c[nH]c2ncc(-c3ccc(Oc4ccccc4)cc3)cc12)N1CCOCC1,i,56.2µM*,10µM*,?,12.5µM*,17.7µM*,?,11.1µM*
O=[S+]([O-])(c1cccs1)N1CCCN(c2ccc3nnc(-c4ccccc4)n3n2)CC1,·,-7.1%,·,-20.5%,·,·,·,·
CCOC(=O)c1ccc(CNC(=O)N2CCC3(CC2)CN(c2ccccc2)C3=O)cc1,i,?,?,?,?,?,-5.7%,?
Cc1noc(-c2ccc(OC3CN(C(=O)Cc4ccccc4)C3)cc2)n1,i,?,-14.6%,-13.0%,·,·,·,·
CCN1c2cc(C(=O)Nc3cc(F)cc(F)c3)ccc2C(=O)N2CCCCCC21 (stereo not drawn),i,?,0.0%,?,·,·,·,·
CCc1nc2nccc(-c3ccc(Br)cc3)n2n1,i,?,-0.8%,?,·,·,·,·
COCc1ccc2c(c1)c(OC(C)(C)C(=O)NCCc1cccnc1)nn2CCC(C)C,i,?,3.4%[70.6 µM],?,·,·,·,·
O=C1NCc2ccccc2CC12CCCN2Cc1ccc(Br)cc1 (stereo not drawn),·,?,·,?,-20.7%,-25.1%,1.7%,2.4%
CC1=NS(=O)(=O)N(C)C=C1C(=O)OCc1nc(-c2ccc(OC(F)(F)F)cc2)no1,i,39.8µM*,10µM*,?,15.3µM*,13.7µM*,2.2%,12.2µM*
O=C(Cc1ccc(F)cc1)N1CCN(c2cc(-c3ccc(Cl)cc3)[nH]n2)CC1,i,39.8µM*,?,?,?,?,0.9%,?
COCc1nc(CCNC(=O)CCc2nc(-c3cccc(C)c3)no2)no1,·,-1.5%,·,-10.9%,·,·,·,·
CCN(CC)C(=O)N1CCC(Oc2ccc(-c3noc(COC)n3)cc2)C1 (stereo not drawn),i,?,7.94µM*,-20.8%,10.9µM*,13.7µM*,-6.4%,12.2µM*
COc1ccc(CN2C=C(C(=O)OCc3noc(-c4ccc(C)cc4)n3)C(C)=NS2(=O)=O)cc1,i,-26.7%,10µM*,?,15.3µM*,13.7µM*,-0.2%,12.2µM*
COc1cc(OC)cc(C(=O)N2CCC(Cc3nc(-c4ccc(F)cc4)no3)CC2)c1,i,31.6µM*,12.6µM*,?,15.3µM*,21.7µM*,0.1%,15.3µM*
SMILES,Luciferase inh,HEK cytotox,hNpr1 antagonist,NIH3T3 tox,NPR1 antag cnf,NPR2 antag,FLuc counter,GloSensor cGMP
O=C(Cc1c[nH]c2ncc(-c3ccccc3)cc12)N1CCCC1,i,?,?,?,28µM*,?,?,?
N#Cc1cccnc1N1CCC(NC(=O)c2ccc3nccn3c2)CC1,i,?,11.2µM*,-62.7%,21.7µM*,24.3µM*,1.8%,19.3µM*
COc1ccc(CN2C=C(C(=O)OCc3nc(-c4ccc(F)cc4)no3)C(C)=NS2(=O)=O)cc1,i,?,?,?,·,·,·,·
COc1ccc(-c2cc(-c3cn[nH]c3)c3cncn3c2)cn1,i,?,-3.3%[70.6 µM],?,·,·,·,·
COc1ncccc1CN1CCC2(CC1)OC(=O)N(Cc1ccc(O)cc1)C2(C)c1ccccc1 (stereo not drawn),i,?,-25.5%,?,-29.4%,?,1.2%,-1.6%
COc1ccc(CN2C=C(C(=O)OCc3noc(-c4ccc(C)c(C)c4)n3)C(C)=NS2(=O)=O)cc1,i,?,?,-25.5%,·,·,·,·
CC(C)=CCn1c(-c2cc(C)oc2C)cn2cc(C(=O)N3CCCC3C)nc2c1=O (stereo not drawn),i,?,5.2%,?,·,·,·,·
O=C(NC1CCN(c2cc(-c3ccc(F)cc3)[nH]n2)CC1)c1cccc2[nH]ccc12,i,39.8µM*,?,39.8µM*,?,?,-11.8%,-26.7%
O=C(NCCO)c1ccc(-c2ncc3cnc(C4=CCOCC4)cn23)cc1,i,i,-1.3%[70.6 µM],?,·,·,·,·
COc1ccc(CNC(=O)N2CCC(Oc3ccc(-c4noc(C5CC5)n4)cc3)C2)cc1 (stereo not drawn),i,?,17.8µM*,?,?,?,?,?
